# Measurements reported in PubChem BioAssay AID1159580 (chemical genetic matrix, 2015).
# Where “and” joins values, the source holds several entries; their conditions need not be identical. Equal entries are not always repeated. The campaign covered roughly 5,500 compounds. About 2,000 (36%) were called active. Another 18% or so got no clear call; they are omitted. Some of the results follow. Unmarked numbers belong to inactive results. Cut-off read from the data, not from the text of the source: active = normalized growth mostly below about 0.91 (no sharp cut-off); inconclusive = no clear call, values can overlap the other calls; inactive = mostly above about 0.92.
# Experiment: chemical genetic growth profiling, strain panel (AID 1159580);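 note: tested at 20 µM; growth read once vehicle control cultures reached saturation at 30 °C; 1 = growth at the plate median or of vehicle wells; lower values mean less growth of the strain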
# Settings: S. cerevisiae deletion strains, growth OD
structure (smiles),measurement,setting,value
COc1cc(O)c(C(=O)O)c(O)c1,normalized growth,"locus YAL013W, strain DEP1, active compounds read low",1
same,normalized growth,"locus YAL021C, strain ccr4, active compounds read low",0.992
same,normalized growth,"locus YAL026C, strain drs2, active compounds read low",0.995
same,normalized growth,"locus YAL030W, strain snc1, active compounds read low",0.99
same,normalized growth,"locus YBL061C, strain skt5, active compounds read low",1
same,normalized growth,"locus YBR009C, strain hhf1, active compounds read low",1
same,normalized growth,"locus YBR021W, strain FUR4, active compounds read low",1.02
same,normalized growth,"locus YBR023C, strain chs3, active compounds read low",0.998
same,normalized growth,"locus YBR171W, strain sec66, active compounds read low",0.971
same,normalized growth,"locus YBR229C, strain ROT2, active compounds read low",0.995
same,normalized growth,"locus YBR231C, strain swc5, active compounds read low",1
same,normalized growth,"locus YBR279W, strain paf1, active compounds read low",0.998
same,normalized growth,"locus YCL011C, strain gbp2, active compounds read low",0.988
same,normalized growth,"locus YCL016C, strain dcc1, active compounds read low",0.991
same,normalized growth,"locus YCL029C, strain bik1, active compounds read low",1.01
same,normalized growth,"locus YCL061C, strain MRC1, active compounds read low",0.979
same,normalized growth,"locus YCL069W, strain vba3, active compounds read low",0.99
same,normalized growth,"locus YCR088W, strain abp1, active compounds read low",0.984
same,normalized growth,"locus YDL005C, strain med2, active compounds read low",0.976
same,normalized growth,"locus YDL035C, strain GPR1, active compounds read low",1.02
same,normalized growth,"locus YDL040C, strain nat1, active compounds read low",0.999
same,normalized growth,"locus YDL074C, strain BRE1, active compounds read low",1.02
same,normalized growth,"locus YDL101C, strain DUN1, active compounds read low",1
same,normalized growth,"locus YDL134C, strain PPH21, active compounds read low",1
same,normalized growth,"locus YDL185W, strain tfp1, active compounds read low",0.949
same,normalized growth,"locus YDL192W, strain arf1, active compounds read low",1.02
same,normalized growth,"locus YDR001C, strain nth1, active compounds read low",0.98
same,normalized growth,"locus YDR069C, strain doa4, active compounds read low",1.01
same,normalized growth,"locus YDR101C, strain arx1, active compounds read low",1.01
same,normalized growth,"locus YDR137W, strain rgp1, active compounds read low",0.974
same,normalized growth,"locus YDR150W, strain NUM1, active compounds read low",1
same,normalized growth,"locus YDR159W, strain sac3, active compounds read low",1.01
same,normalized growth,"locus YDR162C, strain NBP2, active compounds read low",1.01
same,normalized growth,"locus YDR195W, strain ref2",0.987
same,normalized growth,"locus YDR297W, strain sur2, active compounds read low",1
same,normalized growth,"locus YDR318W, strain mcm21, active compounds read low",1.02
same,normalized growth,"locus YDR334W, strain swr1, active compounds read low",0.999
same,normalized growth,"locus YDR335W, strain msn5, active compounds read low",0.992
same,normalized growth,"locus YDR388W, active compounds read low",1
same,normalized growth,"locus YDR392W, strain spt3, active compounds read low",1.01
same,normalized growth,"locus YDR502C, strain sam2, active compounds read low",0.998
same,normalized growth,"locus YEL003W, strain gim4, active compounds read low",1
same,normalized growth,"locus YEL037C, strain rad23, active compounds read low",0.985
same,normalized growth,"locus YEL061C, strain CIN8 (second series), active compounds read low",0.981
same,normalized growth,"locus YEL061C, strain CIN8, active compounds read low",1
same,normalized growth,"locus YER015W, strain faa2, active compounds read low",0.99
same,normalized growth,"locus YER016W, strain bim1, active compounds read low",0.989
same,normalized growth,"locus YER110C, active compounds read low",1.02
same,normalized growth,"locus YER111C, strain swi4, active compounds read low",0.987
same,normalized growth,"locus YER155C, strain BEM2 (second series), active compounds read low",0.978
same,normalized growth,"locus YER155C, strain BEM2, active compounds read low",0.987
same,normalized growth,"locus YER167W, strain BCK2, active compounds read low",1.03
same,normalized growth,"locus YFR010W, strain ubp6, active compounds read low",1.01
same,normalized growth,"locus YGL078C, strain dbp3, active compounds read low",0.973
same,normalized growth,"locus YGL086W, strain mad1, active compounds read low",1.01
same,normalized growth,"locus YGL167C, strain pmr1, active compounds read low",0.989
same,normalized growth,"locus YGL173C, strain kem1, active compounds read low",0.997
same,normalized growth,"locus YGL227W, strain vid30, active compounds read low",0.982
same,normalized growth,"locus YGL240W, strain doc1, active compounds read low",0.995
same,normalized growth,"locus YGL248W, strain PDE1, active compounds read low",1.01
same,normalized growth,"locus YGL253W, strain hxk2, active compounds read low",0.979
same,normalized growth,"locus YGR078C, strain PAC10, active compounds read low",1.01
same,normalized growth,"locus YGR135W, strain pre9, active compounds read low",1.01
same,normalized growth,"locus YGR229C, strain SMI1, active compounds read low",1.02
same,normalized growth,"locus YGR252W, strain gcn5, active compounds read low",1
same,normalized growth,"locus YHR013C, strain ard1, active compounds read low",0.998
same,normalized growth,"locus YHR027C, strain rpn1, active compounds read low",0.978
same,normalized growth,"locus YHR030C, strain SLT2, active compounds read low",0.996 and 0.881
same,normalized growth,"locus YHR079C, strain IRE1 (second series), active compounds read low",1.01
same,normalized growth,"locus YHR079C, strain IRE1, active compounds read low",0.839 (active)
same,normalized growth,"locus YHR094C, strain hxt1, active compounds read low",0.997
same,normalized growth,"locus YHR129C, strain ARP1, active compounds read low",0.991
same,normalized growth,"locus YHR142W, strain chs7, active compounds read low",1.01
same,normalized growth,"locus YHR200W, strain rpn10, active compounds read low",1
same,normalized growth,"locus YIL066C, strain RNR3, active compounds read low",0.993
same,normalized growth,"locus YIL073C, strain SPO22, active compounds read low",1.09
same,normalized growth,"locus YIL125W, strain kgd1, active compounds read low",0.979
same,normalized growth,"locus YIR030C, strain dcg1, active compounds read low",1.01
same,normalized growth,"locus YJL092W, strain hpr5, active compounds read low",0.966
same,normalized growth,"locus YJL095W, strain BCK1 (second series), active compounds read low",0.998
same,normalized growth,"locus YJL095W, strain BCK1, active compounds read low",1 and 0.914
same,normalized growth,"locus YJL115W, strain asf1, active compounds read low",0.979
same,normalized growth,"locus YJL129C, strain trk1, active compounds read low",1
same,normalized growth,"locus YJL134W, strain LCB3, active compounds read low",0.993
same,normalized growth,"locus YJL154C, strain vps35, active compounds read low",0.976
same,normalized growth,"locus YJL164C, strain tpk1, active compounds read low",1.02
same,normalized growth,"locus YJL166W, strain qcr8, active compounds read low",1
same,normalized growth,"locus YJL168C, strain set2, active compounds read low",0.993
same,normalized growth,"locus YJL187C, strain SWE1 (second series), active compounds read low",1.01
same,normalized growth,"locus YJL187C, strain SWE1, active compounds read low",0.996
same,normalized growth,"locus YJR043C, strain POL32, active compounds read low",1.04
same,normalized growth,"locus YJR066W, strain TOR1, active compounds read low",0.841
